From PubChem
Shown are actives, neighbours in structure and some others; about 2% of the full set was active somewhere.
A3G deaminase: APOBEC3G (human) deaminase inhibition; actives 0.28% (n = 330,000); recombinant A3G, ssDNA deamination FAM/TAMRA fluorescence; inhibition, % at 20 µM; Q9HC16;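 active means inhibition of at least 40% at 20 µM, with no more than 30% in the related APOBEC3A deaminase screen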
Target sequence (Q9HC16 whole entry, looked up): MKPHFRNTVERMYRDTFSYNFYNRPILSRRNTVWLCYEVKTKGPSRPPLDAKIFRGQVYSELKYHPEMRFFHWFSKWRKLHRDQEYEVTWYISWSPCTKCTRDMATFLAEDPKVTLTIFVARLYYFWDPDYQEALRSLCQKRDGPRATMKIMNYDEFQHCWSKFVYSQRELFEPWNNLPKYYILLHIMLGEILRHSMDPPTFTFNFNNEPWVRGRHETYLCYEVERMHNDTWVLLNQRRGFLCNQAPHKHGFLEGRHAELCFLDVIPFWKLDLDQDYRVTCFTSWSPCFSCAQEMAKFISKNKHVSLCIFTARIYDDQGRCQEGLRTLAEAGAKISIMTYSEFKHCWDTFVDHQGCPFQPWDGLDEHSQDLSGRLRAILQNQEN
PfGluPho inh: PfG6PD (Plasmodium falciparum) enzyme inhibition. PfGluPho enzyme, NADPH resazurin-diaphorase fluorescence. actives 0.78% (n = 350,000). inhibition, % at 20 µM. AID 504690;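 active means inhibition reaching at least a set limit at 20 µM in the primary screen, cut at about 59% in these data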
GC-A act: GC-A (human) enzyme activation | actives 0.14% (n = 370,000) | HEK293 GC-A cells, cGMP TR-FRET, EC30 ANP; 0% at EC30 ANP, 100% saturating ANP | activation, % at 10 µM | AID 1671463 | P16066; in the data active means activation above about 40%
A3A deaminase: inhibitors of human APOBEC3A DNA deaminase. recombinant A3A, FAM/TAMRA ssDNA deamination fluorescence. actives 0.41% (n = 330,000). AID 493011. inhibition, % at 20 µM. P31941;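 active means at least 40% inhibition at 20 µM here, with at most 30% in a related deaminase screen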
Target sequence (P31941 whole entry, looked up): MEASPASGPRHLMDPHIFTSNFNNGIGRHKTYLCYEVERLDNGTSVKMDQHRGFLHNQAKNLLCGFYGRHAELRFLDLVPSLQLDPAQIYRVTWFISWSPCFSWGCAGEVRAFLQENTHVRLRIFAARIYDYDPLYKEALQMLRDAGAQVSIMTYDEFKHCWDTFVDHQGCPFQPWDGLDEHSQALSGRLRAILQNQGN
GC-B act: GC-B (human) receptor activation; P20594; HEK293-GC-B cells, CNP EC30, cGMP TR-FRET; 0% at EC30 CNP, 100% saturating CNP; activation, % at 10 µM; actives 0.11% (n = 370,000);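 active means activation at 10 µM reaching about 35% in either raw or pattern-adjusted values, limit read from the data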
Neddylation inh: blocks human cullin neddylation; P61081+Q13564; TR-FRET cullin neddylation, biochemical; inhibition, % at 25 µM; actives 0.58% (n = 360,000); AID 651699; in the data active means inhibition above about 36%
A3G conf: APOBEC3G (human) deaminase inhibition, confirmed. shares compounds with A3G deaminase. recombinant A3G ssDNA deaminase, UDG/FAM-TAMRA fluorescence. inhibition, % at 20 µM. actives 72% (n = 890). AID 493152;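 active means inhibition reaching a set limit in any replicate at 20 µM, the limit being 80% of the first screen's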
UDG ctr A3G: E. coli UDG inhibition in APOBEC3G counter-screen; shares compounds with A3G deaminase; 710 tested, under 10 active; inhibition, % at 20 µM; UDG counterscreen, FAM/TAMRA oligo fluorescence;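 active means compounds giving 40% or more inhibition at 20 µM in any one of the three replicates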;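 further: inhibitors lower the FAM signal released by uracil excision and alkaline cleavage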
A number is an active result; - = inactive; . = no result given.

SMILES	A3G deaminase	PfGluPho inh	GC-A act	A3A deaminase	GC-B act	Neddylation inh	A3G conf	UDG ctr A3G
CCc1cc(/C(Cc2ccccn2)=N\Nc2ccccc2)c(O)cc1O	42	-	-	-	-	-	-	-
O=C(CSc1nnc(-c2cccnc2)n1Cc1ccco1)Nc1ccc(F)cc1Cl	.	.	-	.	-	.	.	.
C=C(C)C(=O)Nc1cccc(C2=NOC3(C2)C[C@H](C(N)=O)N(C(=O)c2ccccc2)C3)c1 (some centres not stated)	63	-	-	-	-	-	65	-
O=C(CCC(=O)OCC(=O)c1ccc(Cl)cc1Cl)Nc1cccc2cccnc12	54	-	-	-	-	-	-	-
Cc1ccc(C)c(NC(=O)CN(C)C(=O)c2ccc(-n3cncn3)c([N+](=O)[O-])c2)c1	69	-	-	-	-	-	-	-
S=c1[nH]nc(COc2ccccc2)n1/N=C/c1ccncc1	62	-	-	-	-	-	82	-
COc1cccc2sc(Nc3nc(-c4cc5ccccc5oc4=O)cs3)nc12	.	-	-	.	-	-	.	.
S=c1[nH]nc(-c2cccnc2)n1/N=C/c1cccs1	41	-	-	-	-	-	81	-
O=[N+]([O-])c1cc2c(cc1/C=N/n1c(-c3ccccc3)n[nH]c1=S)OCO2	55	-	-	-	-	-	84	-
C=C(C)C(=O)Nc1cccc(C2=NOC3(C2)C[C@@H](C(N)=O)N(C(=O)c2ccc(Cl)cc2)C3)c1 (some centres not stated)	100	-	.	-	.	.	90	-
Cc1nnsc1C(=O)NNc1ccc(C(C)(C)C)cc1	53	-	-	-	-	-	-	-
COc1ccc(OC)c2c1C(=O)c1ccccc1C2=O	56	-	-	-	-	.	-	-
CCCCN1C(=O)C2(NNc3ccccc3O2)c2ccccc21 (configuration not stated)	43	-	-	-	-	-	-	.
CN(CCCOC(=O)c1cc2ccccc2o1)C1CN(Cc2cn(Cc3ccc([N+](=O)[O-])cc3)nn2)S(=O)(=O)C1 (configuration not stated)	.	.	-	.	-	.	.	.
O=[N+]([O-])c1ccccc1/C=N/n1c(-c2cccnc2)n[nH]c1=S	69	-	-	-	-	-	80	-
S=c1[nH]nc(COc2ccccc2)n1/N=C/c1ccccn1	55	-	-	-	-	-	86	-
COc1ccc(OCc2nnc(SCC(=O)N(C)Cc3ccccc3)n2N)cc1	47	-	-	-	-	-	41	-
CCN1CCCCC(NC(=O)COCc2ccccc2)C1=O (configuration not stated)	.	.	-	.	-	.	.	.
Fc1ccc(-c2cc(-c3nnc4sc(-c5cccs5)nn34)[nH]n2)cc1	.	.	-	.	-	.	.	.
Cc1ccc(C)c(OCC(=O)N/N=C/c2ccsc2)c1	-	-	-	-	-	-	.	.
CCCCC#Cc1ccccc1CC(=O)Nc1ccccc1	-	-	-	-	-	-	.	.
COC(=O)C1CN(CCc2ccccc2)CCS(=O)(=O)N1Cc1ccc(C)cc1 (configuration not stated)	.	.	-	.	-	.	.	.
C=CCN1[C@H](CC(C)C)COc2cc(N3CCSCC3)ccc2S1(=O)=O	.	.	-	.	-	.	.	.
COc1ccccc1/C=C/C=N/NC(=O)c1cc(-c2ccco2)[nH]n1	64	-	-	-	-	-	21	-
CN(C(=O)CNC(=O)c1ccccc1OCC(=O)Nc1ccc(I)cc1)c1ccccc1	.	.	-	.	-	.	.	.
SMILES	A3G deaminase	PfGluPho inh	GC-A act	A3A deaminase	GC-B act	Neddylation inh	A3G conf	UDG ctr A3G
O=C1CSC(=Nc2ccccc2)N1Cc1ccccc1	-	-	-	-	-	-	.	.
C#CCNC(=O)C[C@H]1C[C@@]2(C(=O)OC)C(=C[C@H](C(C)(C)C)O[C@@H]2C)N(Cc2ccco2)C1=O	.	.	-	.	-	.	.	.
Cc1ccc(-n2nnnc2CNC(=O)C2CC(=O)N(c3ccccc3)C2)cc1C (configuration not stated)	-	-	-	-	-	-	.	.
O=C(CCn1cnc(-c2ccccc2)c1-c1ccccc1)N/N=C/c1ccc(O)cc1	-	-	-	-	-	-	.	.
O=C(c1ccccc1)N1CCC(=O)N1c1ccccc1	40	-	-	-	-	-	-	-
COc1ccc2c(c1)O/C(=C\c1ccco1)C2=O	-	-	-	-	-	-	.	.
NC(=O)c1c(NC(=O)C2CCCO2)sc2c1CCCC2 (configuration not stated)	40	-	-	-	-	-	-	.
CC1(C(O)(C#CC[N+]2(C)CCCCC2)c2ccccc2)CCCC1 (configuration not stated)	-	-	-	-	-	-	.	.
CCC(=O)Nc1ccc(C(=O)Cn2ncc(Cl)c(Cl)c2=O)cc1	-	-	-	-	-	-	.	.
COc1ccc2c(C)cc3n[nH]c(=S)n3c2c1	52	-	-	-	-	.	87	-
CC(C)Cn1c(-c2ccc(Br)o2)n[nH]c1=S	41	-	-	-	-	-	76	-
O=S(=O)(c1c(F)cccc1F)N1CCCC2CCCCC21 (configuration not stated)	53	-	-	-	-	-	-	-
CCCc1nn(C)c2c(=O)[nH]c(-c3ccccc3OCC)nc12	-	-	-	-	-	-	.	.
O=C(Nc1ccccc1)OCCN1C(=O)CCC12CCC(c1ccccc1)CC2 (configuration not stated)	.	.	-	.	-	.	.	.
COc1ccnc(N2CCN(c3cccc(C(F)(F)F)c3)CC2)c1C#N	47	-	-	-	-	-	-	.
O=c1c2ccccc2sn1-c1cc(S(=O)(=O)N2CCOCC2)ccc1N1CCOCC1	77	111	-	-	-	-	77	-
Cc1ccc(Cn2c(=N)c(C(=O)NCC3CCCO3)cc3c(=O)n4ccccc4nc32)cc1 (configuration not stated)	-	-	-	-	-	.	.	.
O=C(CCn1nnc(-c2cccs2)n1)NCc1ccco1	.	.	-	.	-	.	.	.
COCCCN(CCCN)Cc1ccco1	71	-	-	-	-	-	-	-
C=C(C)C(=O)Nc1cccc(C2=NOC3(C2)C[C@@H](C(N)=O)N(C(=O)/C=C/CC)C3)c1 (some centres not stated)	91	-	-	-	-	-	93	-
O=C(OC12CCCN(C1)/C(=C/c1ccc(Cl)cc1)C2)C1CCCC1 (configuration not stated)	.	.	-	.	-	.	.	.
CC(=O)Oc1c(C)c2c3c(c1OC(C)=O)[C@@H](C)CC[C@@H]3[C@@H](C)C[C@H]2C=C(C)C	-	-	-	-	-	-	.	.
C[C@@H]1ON(C)[C@H]2C[C@H]3c4[nH]c5c(-c6cc(Cl)cc(Cl)c6)cccc5c4CCN3C(=O)[C@@H]12	.	.	-	.	-	.	.	.
